Results on 8 molecules are retold here after PubChem BioAssay (NCI).

Compounds without any hit were thinned out: in the full panel of roughly 83,000, 20% have a hit.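 Activity criterion: percent growth below 10, measured after cells in 96-well plates were exposed to a single compound concentration for 48 hours.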 Values without a mark were called inactive. Activity calls are given as the source filed them.

What all share (experiment): NCI-60 one-dose screen, 48 h (100 = growth as untreated, 0 = no growth, -100 = all killed)
Common to all, as to details: 10 µM unless noted

Experiment [1] has as its system DU-145 prostate.
The subject of experiment [2] is K-562 leukemia.
In experiment [3] the test system is MALME-3M melanoma.
Experiment [4] relates to MDA-MB-231 breast.
The test system of experiment [5] is RXF 393 renal.
In experiment [6] the test system is SF-268 CNS.
Experiment [7] relates to SF-295 CNS.
Experiment [8] deals with SF-539 CNS.
The subject of experiment [9] is UACC-257 melanoma.
Experiment [10] relates to M14 melanoma.
Experiment [11] deals with HT29 colon.
The subject of experiment [12] is SNB-75 CNS.
Experiment [13] has as its system SNB-19 CNS.
Experiment [14] relates to U251 CNS.
Experiment [15] relates to PC-3 prostate.
Experiment [16] concerns SK-MEL-5 melanoma.
In experiment [17] the test system is LOX IMVI melanoma.
Experiment [18] relates to SK-MEL-28 melanoma.
The subject of experiment [19] is UACC-62 melanoma.

Take `CCCCNC(=O)Oc1ccc(/C(=C(/C)Cc2ccc(OC)cc2)c2ccc(OCCN(CC)CC)cc2)cc1`: the growth in experiment [1] is 91.7%; in experiment [2], 3.84% (active); in experiment [3], 88.1%; in experiment [4], 88.8%; in experiment [5] it was 81.7%; in experiment [6] it was 86.2%. Moreover, the growth in [7] is 86.6%; in [8], 77.8%; in experiment [9], 90.7%; in [10], 52.1%; in [11], 6.03% (active); in experiment [12] it was 69.1%. For the same molecule, the growth in experiment [13] is 87.7%; in experiment [14], 59%; in experiment [15], 62.1%; in experiment [16], 79.1%; in [17] it was 74.9%; in [18], 82.8%.
As to `O=C(Nc1nc2ccc(C(=O)N3CCN(/C=C/c4ccccc4)CC3)cc2s1)c1ccc(NCCc2ccccc2)c([N+](=O)[O-])c1`, the growth in [1] is 70.7%; in [2], -18.7% (active); in [3], -0.217% (active); in [4], 66%; in experiment [5], 53.2%; in experiment [6], 63.2%. The growth in experiment [7] was 45.7%; in [8], 71.7%; in experiment [9], 37.3%; in experiment [10], 12.9%; in [11] it was 5.52% (active); in experiment [12], 79%. Besides, the growth in [13] was 70.2%; in experiment [14], 42.3%; in experiment [15], 45%; in [16], 15%; in experiment [19] it was 58.3%; in experiment [17], 47.4%. For the same molecule, the growth in experiment [18] is 76%.
For `COc1ccc2c(c1OC)CO[C@@H]2[C@H]1c2c(cc3c(c2OC)OCO3)CCN1S(=O)(=O)c1cn(C)cn1`, the growth in experiment [1] is 11.1%; in experiment [2], 10.7%; in experiment [3] it was 45.6%; in [4], 30.4%; in experiment [5] it was -27.9% (active); in [6], 40.8%. Besides, the growth in experiment [7] was 14.5%; in experiment [8], -14.2% (active); in [9], 56.2%; in [10], 3.48% (active); in experiment [11], 16.9%; in experiment [12], 27.7%. Further, the growth in experiment [13] was 33.2%; in [14] it was 9.29% (active); in experiment [15], 24%; in experiment [16], 23.4%; in experiment [19], 27.6%; in experiment [17] it was 38%. Also, the growth in experiment [18] was 55.3%.
Turning to `Cc1cc(N2CCN(CCNc3ccnc4cc(Cl)ccc34)CC2)nc(N2CCOCC2)n1`, the growth is 74.8% in experiment [1]; 14.6% in experiment [2]; 60.1% in experiment [3]; 34.3% in [4]; 42.9% in experiment [5]; 70.4% in [6]. Further, the growth in experiment [7] is 75.5%; in experiment [8], 29.6%; in [9] it was 54%; in [10], 48%; in experiment [11] it was 20.7%; in [13], 89.9%. Moreover, the growth in experiment [14] was 64.5%; in experiment [15] it was 65.1%; in [16], 25.4%; in experiment [19], 60.2%; in experiment [17] it was 13.7%; in [18] it was 77.5%.
In the case of `COc1c(B(O)O)cccc1-c1cc(C)c2c(ccc3[nH]ncc32)n1`, the growth in experiment [1] is 80.8%; in [2], 99.4%; in [3], 179%; in [4], 22.1%; in [5], 7.05% (active); in [6], 62.7%. Also, the growth in experiment [7] is 87.8%; in experiment [8], 25.2%; in experiment [9] it was 126%; in [10], 131%; in experiment [11], 88.2%; in [12] it was -29.9% (active). The growth was 91.1% in [13]; 87.8% in experiment [14]; 84.3% in [15]; 88.9% in experiment [16]; 56.9% in experiment [17]; 116% in experiment [18].
In the case of `C#CCNC(=O)[C@H](CC)[C@H]1CC[C@H](C)[C@H]([C@@H](C)[C@H](O)[C@H](C)C(=O)[C@H](CC)C2O[C@]3(C=CC(=O)[C@]4(CC[C@@](C)([C@H]5CC[C@](O)(CC)[C@H](C)O5)O4)O3)[C@H](C)C[C@@H]2C)O1` (some centres not stated), the growth is 22.6% in [1]; 8.66% (active) in [2]; 48.8% in experiment [3]; -0.208% (active) in experiment [4]; 14% in experiment [5]; 45.9% in experiment [6]. For the same molecule, the growth in [7] was 43.9%; in experiment [8] it was 6.76% (active); in experiment [9], 68.1%; in experiment [10], -11.9% (active); in experiment [11], 29.3%; in experiment [12], -19.5% (active). Moreover, the growth in experiment [13] was 42.1%; in experiment [14] it was 52.2%; in [15] it was 21%; in experiment [16] it was 7.94% (active); in experiment [19], 41.3%; in [17], 32.3%. Also, the growth in experiment [18] is 58.6%.
Take `OB1OCc2cc(/C=C/c3cccc(C(F)(F)F)c3)ccc21`: the growth in [1] is -6.62% (active); in experiment [2], 11.4%; in experiment [3], 9.86% (active); in experiment [4], -33.9% (active); in experiment [5], -40.3% (active); in [6] it was 10.6%. Also, the growth in [7] is 7.3% (active); in [8], -58.9% (active); in [9], 37.1%; in [10], -7.54% (active); in experiment [11] it was 25.9%; in experiment [13] it was 20.8%. The growth was 0.414% (active) in experiment [14]; 23.6% in [15]; -14.1% (active) in experiment [16]; -72.5% (active) in experiment [17]; 45.5% in experiment [18].
With `CC(=O)O[C@@H]1C[C@]2(C(C)C)O[C@@]1(C)[C@@H]1CCC(C)=C1[C@@H]2OC(=O)/C=C/c1ccccc1`, the growth is 101% in experiment [1]; 81.7% in [2]; 86.4% in experiment [3]; 84.1% in experiment [4]; 30.8% in [5]; 80.8% in experiment [6]. Moreover, the growth was 92.1% in experiment [7]; 101% in experiment [8]; 90.5% in experiment [9]; 93.6% in experiment [10]; 74.8% in experiment [11]; 89.1% in experiment [12]. For the same molecule, the growth in experiment [13] was 102%; in experiment [14], 91.2%; in [15] it was 56.5%; in experiment [16], 90.7%; in [19], 83.6%; in experiment [17], 83.3%. The growth in experiment [18] was 97.3%.
